# Source: the supplement of paper PMC10849652
# About 8,800 targets were measured; listed, in parts, are those with a hit and a random draw of the rest. About 0.5% of all pairs of compound and target were hits. Values without a mark were called inactive.
# Key:
# Assay in all cases: log2 fold change, soluble protein after heating vs DMSO (PISA); higher = thermal stabilisation; K562 lysate, 10 uM; active = over 0.2 and 3.5 SD of the protein, either way, in both replicates (recomputed)
# [1] = compound: Cc1cn(-c2cc(NC(=O)c3ccc(C)c(Nc4nccc(-c5cccnc5)n4)c3)cc(C(F)(F)F)c2)cn1 [nilotinib]
# Outline: (§1)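 Pellets of K562 cells were dounce-homogenised in PBS pH 7.4 with 1 mM MgCl2, and the crude extract was held at 1 mg/mL protein for a 30 min treatment with 10 μM compound. Aliquots were heated for 3 min over 48°C-58°C and pooled before NP-40 was added to 0.5% at 4°C. The supernatant from 21,000xg for 90 min was quantified by TMTpro 16plex LC-MS/MS with channel sums equalised. Values are reported from duplicates as log-two fold change in thermal stability relative to solvent controls.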
# [2] = compound: Cc1nc(Nc2n[nH]c3c2CN(C(=O)N[C@H](CN(C)C)c2ccccc2)C3(C)C)c2sccc2n1
# Outline: as §1
# [3] = compound: Cc1ncc(-c2ccnc(Nc3ccc(S(C)(=O)=O)cc3)n2)n1C(C)C
# Outline: as §1
# [4] = compound: Cn1cncc1[C@@](N)(c1ccc(Cl)cc1)c1ccc2c(c1)c(-c1cccc(Cl)c1)cc(=O)n2C [tipifarnib]
# Outline: as §1
# [5] = compound: CS(=O)(=O)CCNCc1ccc(-c2ccc3ncnc(Nc4ccc(OCc5cccc(F)c5)c(Cl)c4)c3c2)o1 [lapatinib]
# Outline: as §1
# [6] = compound: CS(=O)(=O)N1CCN(Cc2cc3nc(-c4cccc5[nH]ncc45)nc(N4CCOCC4)c3s2)CC1 [pictilisib]
# Outline: as §1
# [7] = compound: C[C@H](C1=CC=C(C=C1)C(=O)NC2=C3C=CNC3=NC=C2)N
# Outline: as §1
# [8] = compound: C[C@H](Nc1ncnc2nc[nH]c12)c1cc2cccc(Cl)c2c(=O)n1-c1ccccc1 [duvelisib]
# Outline: as §1
# [9] = compound: Cc1cc(Nc2cc(CN3CCOCC3)c3nc(C)c(Cc4ccc(Cl)cc4F)n3n2)n[nH]1 [gandotinib]
# Outline: as §1
# [10] = compound: Cc1ccc(NC(=O)c2ccc(CN3CC[C@H](N(C)C)C3)c(C(F)(F)F)c2)cc1Nc1nccc(-c2cncnc2)n1 [bafetinib]
# Outline: as §1
# [11] = compound: Cc1cccc(CC(=O)N2CCc3c2ccc(-c2cn(C)c4ncnc(N)c24)c3F)n1
# Outline: as §1
# [12] = compound: Cc1nc(Nc2ncc(C(=O)Nc3c(C)cccc3Cl)s2)cc(N2CCN(CCO)CC2)n1 [dasatinib]
# Outline: as §1
# [13] = compound: Cn1cc(-c2ccc3c(c2)CCN3C(=O)Cc2cccc(C(F)(F)F)c2)c2c(N)ncnc21
# Outline: as §1
# [14] = compound: NC(=O)c1cnc(N[C@@H]2CCCC[C@@H]2N)nc1Nc1cccc(-n2nccn2)c1
# Outline: as §1
# [15] = compound: NC1(c2ccc(-c3nc4ccn5c(=O)[nH]nc5c4cc3-c3ccccc3)cc2)CCC1
# Outline: as §1
# [16] = compound: C[C@@H](Oc1cc(-c2cnn(C3CCNCC3)c2)cnc1N)c1c(Cl)ccc(F)c1Cl [crizotinib]
# Outline: as §1
# [17] = compound: Cc1cc(Nc2cc(N3CCN(C)CC3)nc(Sc3ccc(NC(=O)C4CC4)cc3)n2)n[nH]1 [tozasertib]
# Outline: as §1
# [18] = compound: Cc1ccc(-n2nc(C(C)(C)C)cc2NC(=O)Nc2ccc(OCCN3CCOCC3)c3ccccc23)cc1 [doramapimod]
# Outline: as §1
# [19] = compound: Cn1cc(CNCC2CCN(c3ncc(C(=O)NO)cn3)CC2)c2ccccc21 [quisinostat]
# Outline: as §1
# [20] = compound: NC(=O)Nc1cc(-c2cccc(F)c2)sc1C(=O)N[C@H]1CCCNC1
# Outline: as §1
# Sequence of UniProt Q9BWG6 (Q9BWG6 whole entry, looked up): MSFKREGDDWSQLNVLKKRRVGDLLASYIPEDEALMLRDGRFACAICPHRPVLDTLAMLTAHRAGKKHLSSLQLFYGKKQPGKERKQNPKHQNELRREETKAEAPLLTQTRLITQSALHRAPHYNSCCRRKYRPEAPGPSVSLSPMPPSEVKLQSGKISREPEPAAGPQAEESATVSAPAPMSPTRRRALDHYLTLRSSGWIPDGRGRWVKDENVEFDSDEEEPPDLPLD
# Sequence of UniProt P19793 (P19793 whole entry, looked up): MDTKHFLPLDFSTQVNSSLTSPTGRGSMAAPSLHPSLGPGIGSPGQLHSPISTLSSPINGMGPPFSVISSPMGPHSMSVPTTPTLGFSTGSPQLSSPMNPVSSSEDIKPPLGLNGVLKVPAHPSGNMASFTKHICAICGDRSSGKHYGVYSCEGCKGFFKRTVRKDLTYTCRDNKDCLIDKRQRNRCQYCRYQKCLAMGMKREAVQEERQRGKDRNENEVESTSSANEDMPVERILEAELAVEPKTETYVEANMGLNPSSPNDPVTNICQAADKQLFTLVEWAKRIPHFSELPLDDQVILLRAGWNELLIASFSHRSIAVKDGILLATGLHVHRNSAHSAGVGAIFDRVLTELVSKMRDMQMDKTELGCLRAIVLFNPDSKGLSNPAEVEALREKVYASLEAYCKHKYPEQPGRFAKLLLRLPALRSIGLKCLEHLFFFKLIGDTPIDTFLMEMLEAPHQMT
# Sequence of UniProt Q8TEB9 (Q8TEB9 whole entry, looked up): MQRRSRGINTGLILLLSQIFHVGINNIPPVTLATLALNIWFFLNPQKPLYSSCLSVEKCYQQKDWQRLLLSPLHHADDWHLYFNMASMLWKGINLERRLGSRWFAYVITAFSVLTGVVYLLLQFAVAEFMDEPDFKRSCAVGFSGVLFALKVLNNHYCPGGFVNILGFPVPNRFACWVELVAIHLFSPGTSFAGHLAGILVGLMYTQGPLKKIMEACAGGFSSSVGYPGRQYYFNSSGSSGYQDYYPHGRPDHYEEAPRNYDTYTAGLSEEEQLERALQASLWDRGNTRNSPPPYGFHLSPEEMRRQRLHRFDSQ
# Sequence of UniProt O94761 (O94761 whole entry, looked up): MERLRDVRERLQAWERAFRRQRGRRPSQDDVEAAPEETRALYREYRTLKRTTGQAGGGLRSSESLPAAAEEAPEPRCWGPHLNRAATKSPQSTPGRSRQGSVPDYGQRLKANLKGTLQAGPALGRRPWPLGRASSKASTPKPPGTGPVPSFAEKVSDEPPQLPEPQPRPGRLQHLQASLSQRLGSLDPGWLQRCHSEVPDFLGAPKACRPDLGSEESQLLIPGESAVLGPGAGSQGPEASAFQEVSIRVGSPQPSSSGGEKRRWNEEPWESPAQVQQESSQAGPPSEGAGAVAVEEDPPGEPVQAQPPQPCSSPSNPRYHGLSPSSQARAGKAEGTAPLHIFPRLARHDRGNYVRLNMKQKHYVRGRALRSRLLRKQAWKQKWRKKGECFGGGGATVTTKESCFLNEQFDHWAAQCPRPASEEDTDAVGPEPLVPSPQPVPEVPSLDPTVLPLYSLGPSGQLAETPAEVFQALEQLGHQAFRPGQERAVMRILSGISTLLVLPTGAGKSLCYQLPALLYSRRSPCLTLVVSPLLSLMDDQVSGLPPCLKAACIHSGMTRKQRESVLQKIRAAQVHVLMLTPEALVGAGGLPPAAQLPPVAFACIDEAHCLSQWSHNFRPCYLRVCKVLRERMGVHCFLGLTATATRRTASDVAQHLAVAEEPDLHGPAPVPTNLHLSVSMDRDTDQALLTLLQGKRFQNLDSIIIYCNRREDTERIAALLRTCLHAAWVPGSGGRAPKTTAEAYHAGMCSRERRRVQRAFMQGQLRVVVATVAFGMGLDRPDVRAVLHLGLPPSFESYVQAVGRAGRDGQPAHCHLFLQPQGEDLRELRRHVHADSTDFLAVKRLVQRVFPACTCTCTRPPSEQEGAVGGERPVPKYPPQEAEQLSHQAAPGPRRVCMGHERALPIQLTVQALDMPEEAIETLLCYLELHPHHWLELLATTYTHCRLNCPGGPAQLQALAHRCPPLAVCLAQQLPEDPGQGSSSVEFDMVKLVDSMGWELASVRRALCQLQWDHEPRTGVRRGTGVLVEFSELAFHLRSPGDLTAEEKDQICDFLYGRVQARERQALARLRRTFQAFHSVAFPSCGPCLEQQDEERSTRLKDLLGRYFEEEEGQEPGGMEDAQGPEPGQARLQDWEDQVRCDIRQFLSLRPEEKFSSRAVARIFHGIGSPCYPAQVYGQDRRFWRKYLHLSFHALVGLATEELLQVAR
# Sequence of UniProt Q9Y644 (Q9Y644 whole entry, looked up): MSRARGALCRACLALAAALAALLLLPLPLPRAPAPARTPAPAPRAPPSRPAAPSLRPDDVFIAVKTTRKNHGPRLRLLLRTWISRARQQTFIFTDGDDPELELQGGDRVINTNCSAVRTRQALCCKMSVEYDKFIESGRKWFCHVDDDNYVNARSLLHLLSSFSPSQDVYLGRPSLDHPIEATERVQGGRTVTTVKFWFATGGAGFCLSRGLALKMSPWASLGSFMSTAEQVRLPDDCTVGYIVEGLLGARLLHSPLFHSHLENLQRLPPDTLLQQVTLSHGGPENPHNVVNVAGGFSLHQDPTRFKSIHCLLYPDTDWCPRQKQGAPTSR
# Sequence of UniProt Q6PCD5 (Q6PCD5 whole entry, looked up): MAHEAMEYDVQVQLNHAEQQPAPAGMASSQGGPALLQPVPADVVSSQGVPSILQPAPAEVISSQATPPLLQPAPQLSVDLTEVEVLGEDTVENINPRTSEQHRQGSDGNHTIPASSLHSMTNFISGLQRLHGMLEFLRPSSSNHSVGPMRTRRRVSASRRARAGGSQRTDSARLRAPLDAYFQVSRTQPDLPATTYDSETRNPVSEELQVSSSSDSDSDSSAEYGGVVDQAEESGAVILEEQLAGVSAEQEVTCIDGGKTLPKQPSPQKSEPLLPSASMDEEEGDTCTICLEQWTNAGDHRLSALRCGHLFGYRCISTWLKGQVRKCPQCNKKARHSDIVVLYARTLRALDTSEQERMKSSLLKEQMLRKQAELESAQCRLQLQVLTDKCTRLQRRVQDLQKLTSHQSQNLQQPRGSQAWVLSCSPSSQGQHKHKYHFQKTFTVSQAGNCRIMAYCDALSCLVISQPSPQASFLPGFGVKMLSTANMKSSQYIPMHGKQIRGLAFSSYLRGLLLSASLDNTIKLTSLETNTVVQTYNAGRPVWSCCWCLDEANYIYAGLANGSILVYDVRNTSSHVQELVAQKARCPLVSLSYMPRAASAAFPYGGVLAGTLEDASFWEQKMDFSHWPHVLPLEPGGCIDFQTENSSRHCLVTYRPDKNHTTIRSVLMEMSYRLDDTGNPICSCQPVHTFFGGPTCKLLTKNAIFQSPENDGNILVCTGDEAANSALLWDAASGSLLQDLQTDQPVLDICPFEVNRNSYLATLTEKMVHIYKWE
# Sequence of UniProt O60930 (O60930 whole entry, looked up): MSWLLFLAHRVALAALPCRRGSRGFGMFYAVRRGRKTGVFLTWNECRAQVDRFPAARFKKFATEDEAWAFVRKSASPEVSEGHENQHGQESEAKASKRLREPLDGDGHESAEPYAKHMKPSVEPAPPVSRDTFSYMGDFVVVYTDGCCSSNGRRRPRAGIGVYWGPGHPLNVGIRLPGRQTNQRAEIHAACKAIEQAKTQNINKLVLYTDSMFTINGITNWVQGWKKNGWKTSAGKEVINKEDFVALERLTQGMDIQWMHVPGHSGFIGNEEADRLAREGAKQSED
# Sequence of UniProt Q92698 (Q92698 whole entry, looked up): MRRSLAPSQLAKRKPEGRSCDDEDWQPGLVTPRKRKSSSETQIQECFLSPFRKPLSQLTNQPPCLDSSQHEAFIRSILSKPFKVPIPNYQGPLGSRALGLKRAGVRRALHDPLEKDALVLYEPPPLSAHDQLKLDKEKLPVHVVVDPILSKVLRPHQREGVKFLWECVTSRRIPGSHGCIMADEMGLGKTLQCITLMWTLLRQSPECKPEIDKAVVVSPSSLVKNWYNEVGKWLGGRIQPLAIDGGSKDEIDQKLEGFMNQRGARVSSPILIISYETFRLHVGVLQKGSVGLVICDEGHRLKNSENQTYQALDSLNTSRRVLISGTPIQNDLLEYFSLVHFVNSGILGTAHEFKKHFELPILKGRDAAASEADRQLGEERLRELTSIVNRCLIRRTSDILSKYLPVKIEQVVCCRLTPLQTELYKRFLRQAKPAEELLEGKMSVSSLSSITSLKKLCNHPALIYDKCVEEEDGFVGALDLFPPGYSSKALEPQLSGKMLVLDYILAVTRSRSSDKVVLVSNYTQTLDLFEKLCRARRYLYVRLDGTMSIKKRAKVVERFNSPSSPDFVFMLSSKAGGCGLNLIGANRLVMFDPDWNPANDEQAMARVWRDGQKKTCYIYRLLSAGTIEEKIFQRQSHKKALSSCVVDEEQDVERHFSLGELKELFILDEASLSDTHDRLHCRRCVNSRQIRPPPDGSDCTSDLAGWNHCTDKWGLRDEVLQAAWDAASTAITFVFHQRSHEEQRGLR
# Sequence of UniProt Q96LT9 (Q96LT9 whole entry, looked up): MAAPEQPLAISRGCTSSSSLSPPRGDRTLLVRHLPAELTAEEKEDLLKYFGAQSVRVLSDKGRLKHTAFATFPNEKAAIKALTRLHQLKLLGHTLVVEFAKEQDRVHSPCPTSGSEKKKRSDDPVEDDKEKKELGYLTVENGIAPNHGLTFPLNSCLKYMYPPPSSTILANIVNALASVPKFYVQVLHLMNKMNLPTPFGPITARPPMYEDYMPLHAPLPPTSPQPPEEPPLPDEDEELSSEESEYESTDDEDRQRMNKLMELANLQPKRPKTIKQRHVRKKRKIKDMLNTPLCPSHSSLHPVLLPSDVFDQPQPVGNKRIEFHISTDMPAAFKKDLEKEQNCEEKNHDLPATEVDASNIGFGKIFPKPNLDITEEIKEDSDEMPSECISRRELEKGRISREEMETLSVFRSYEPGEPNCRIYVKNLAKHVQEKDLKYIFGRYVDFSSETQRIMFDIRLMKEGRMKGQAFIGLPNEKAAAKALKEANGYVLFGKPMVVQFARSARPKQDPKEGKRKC
Target,log2 fold change [1],log2 fold change [2],log2 fold change [3],log2 fold change [4],log2 fold change [5],log2 fold change [6],log2 fold change [7],log2 fold change [8],log2 fold change [9],log2 fold change [10],log2 fold change [11],log2 fold change [12],log2 fold change [13],log2 fold change [14],log2 fold change [15],log2 fold change [16],log2 fold change [17],log2 fold change [18],log2 fold change [19],log2 fold change [20]
RBBP7 (UniProt C9J7L0),-0.133,0.046,0.222,0.039,,,,,,,,,,,,,,,,
RAD54L (UniProt Q92698),-0.004,0.078,0.037,0.007,-0.029,0.029,-1.75 (active),0.109,0.454,-0.185,0.617,-0.212,-0.054,0.015,-0.073,,,,,
SATB2 (UniProt Q9UPW6),-0.08,-0.02,-0.005,0.009,-0.009,,0.042,0.03,-0.039,,-0.008,0.041,0.013,0.031,0,0.009,-0.008,0.002,-0.06,0.018
RDH11 (UniProt Q8TC12),0.034,-0.05,-0.045,-0.038,-0.035,,-0.11,-0.011,0.298 (active),,0.328 (active),-0.075,-0.021,0.034,-0.011,-0.034,0.009,0.041,0.038,0.103
RNASEH1 (UniProt O60930),,,,,,,-0.014,,-0.174,,0.274,,,,,,,,,
RXRA (UniProt P19793),0.164,-0.053,0.119,0.011,-0.045,,-0.041,0,-0.047,,0.126,-0.112,-0.024,0.024,-0.014,-0.062,,0.019,-0.028,0.027
RBM45 (UniProt Q8IUH3),0.051,-0.077,0.143,-0.012,-0.12,,0.184,,-0.1,,0.077,,,0.061,,-0.094,,0.014,-0.145,-0.025
RAB5IF isoform 5 (UniProt Q9BUV8),-0.033,-0.033,-0.003,-0.189,-0.043,-0.122,0.753 (active),-0.071,-0.234,0.221,-0.357,-0.108,0.06,0.026,-0.096,,0,,,
RFNG (UniProt Q9Y644),0.184,0.054,-0.078,-0.048,,,,,,,,,,,,,,,,
RNPC3 (UniProt Q96LT9),-0.104,0.069,0.01,-0.075,-0.018,,0.036,0.072,0.016,,-0.115,0.042,-0.061,-0.056,0.06,-0.043,,-0.115,-0.071,-0.063
RLIM (UniProt Q9NVW2),,,,,,-0.053,,,,-0.193,,,,,,-0.323,,-0.044,-0.748 (active),0.233
RALGAPB isoform 3 (UniProt Q86X10),,,,,,-0.018,-0.04,-0.396,-0.33,-0.255,-0.026,0.052,-0.034,,,,0.027,,,
S100A6 (UniProt P06703),,,,,0.069,,0.088,0,0.207,,-0.119,0.774 (active),-0.063,-0.063,0.026,0.119,-0.038,-0.017,0.001,-0.078
SCNM1 (UniProt Q9BWG6),-0.078,-0.045,-0.091,0.045,0.006,,0.022,0.057,0.015,,-0.157,0.122,0.015,-0.104,-0.106,0.057,-0.039,-0.017,-0.061,0.06
SERAC1 (UniProt Q96JX3),0.085,-0.133,-0.029,0.033,,-0.018,-0.074,0.145,0.052,-0.276,0.127,-0.152,0.052,,-0.023,,-0.089,,,
RBM4 isoform 3 (UniProt Q9BWF3),,,,,,,,,,,,,,,,0.114,,0.016,-0.094,0.06
RHOU (UniProt Q7L0Q8),-0.032,-0.028,0.114,0.12,-0.05,,-0.323 (active),0.024,-0.031,,0.056,-0.004,0.145,-0.045,0.033,-0.002,0.113,0.038,-0.053,0.035
RNF170 (UniProt Q96K19),-0.04,0,0.043,-0.3,-0.011,-0.332,-0.042,-0.229,-0.198,0.024,1.2 (active),-0.008,-0.028,-0.07,0.073,,,,,
RFWD3 (UniProt Q6PCD5),0.042,-0.066,-0.082,-0.037,,-0.12,0.036,0.041,0.004,-0.04,0.107,0.027,0.004,,-0.053,-0.066,-0.037,0.036,-0.041,0.003
RUFY2 isoform 1 (UniProt Q8WXA3),-0.006,0.02,0.119,0.177,,-0.533 (active),0.116,,0.072,0.177,-0.099,,,,,-0.015,0.131,-0.136,0.047,0.007
RECQL4 (UniProt O94761),0.051,0.102,-0.063,0.024,,-0.032,-0.039,0.061,-0.472 (active),-0.099,0.146,-0.007,-0.019,,0.017,-0.079,-0.014,0.029,-0.094,0.023
RHBDD1 (UniProt Q8TEB9),,,,,0.06,-0.216,0.036,,-0.118,-0.133,-0.028,,,0.103,,,-0.071,,,
SEMA4G isoform 2 (UniProt Q9NTN9),,,,,,,0.036,-0.294,0.019,,-0.024,0.006,0.235,,0.077,-0.084,0.082,-0.053,0.074,0.085
RPS6KA5 (UniProt O75582),-0.037,0.004,-0.079,0.042,-0.024,,0.13,-0.011,-0.23,,-0.032,-0.006,0.065,-0.086,-0.127,0.028,0.106,-0.043,0.062,0.073
